# Shown are actives, neighbours in structure and some others; about 14% of the full set was active somewhere.
# Shiga inhibitor: Shiga toxin inhibition | Vero cells, Shiga toxin protein synthesis inhibition reporter | inhibition, % at 38.7 µM | actives 9.2% (n = 290,000) | AID 2315; in the data active means inhibition mostly above about 28%, no sharp cut-off; inactive means mostly below about 43%; further: 0% is about no effect
# LmPK inh: LmPK (Leishmania mexicana) enzyme inhibition. Potency, µM (top dose mostly 57.5 µM), inactives show top-dose activity change, negative = inhibition, actives largely listed as inhibitors. purified LmPK, Kinase-Glo ATP luminescence, 1 h. actives 0.37% (n = 290,000); further: potency means the concentration at half of the fitted maximal effect; on the % scale 0 is the no-effect control and ±100 the full control effect
# Target sequence (Q27686 whole entry, looked up): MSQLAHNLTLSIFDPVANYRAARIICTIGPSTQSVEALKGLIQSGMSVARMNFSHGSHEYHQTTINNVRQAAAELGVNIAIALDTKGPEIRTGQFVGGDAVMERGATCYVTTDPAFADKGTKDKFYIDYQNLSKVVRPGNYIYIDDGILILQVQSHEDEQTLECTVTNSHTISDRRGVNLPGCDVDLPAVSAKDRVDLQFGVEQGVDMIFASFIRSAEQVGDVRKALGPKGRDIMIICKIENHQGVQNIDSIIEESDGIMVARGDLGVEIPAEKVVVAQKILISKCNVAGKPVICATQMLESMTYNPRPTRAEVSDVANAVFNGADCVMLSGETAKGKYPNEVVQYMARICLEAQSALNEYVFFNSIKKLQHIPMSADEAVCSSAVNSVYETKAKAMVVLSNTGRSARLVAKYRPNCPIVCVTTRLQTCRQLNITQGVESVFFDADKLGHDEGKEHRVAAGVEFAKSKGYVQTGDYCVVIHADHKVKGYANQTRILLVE
#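 Screened at intermediate enzyme activity to detect both inhibitors and activators: LmPK at 0.1 nM, with a 0.5 nM enzyme column as activation reference. PEP 0.5 mM, ADP 0.1 mM; ATP detected by luminescence after 1 h.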
# Giardia FBPA inh-1: inhibitors of Giardia lamblia fructose-1,6-bisphosphate aldolase | A8B2U2 | purified Giardia FBPA | Potency, µM (highest dose often 59.6 µM), for inactives: top-dose activity, negative = inhibition, hits mostly inhibitors | actives 0.71% (n = 290,000); further: potency means the concentration at half of the fitted maximal effect; on the % scale 0 is the no-effect control and ±100 the full control effect; nearly all actives have a fitted effect of over 55% in size
#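 40 nM FBPA preincubated 10 min at RT with compound (up to 57.5 uM final), then substrate plus GAPDH/TPI/NAD/arsenate coupling and diaphorase/resazurin added. Fluorescence read after 20 min at RT, 525/598 nm.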
# NS1 function inh: blocks influenza NS1 protein function. Potency, µM (series often up to 46.1 µM), for inactives: at the top dose activity, positive = more growth. actives 0.4% (n = 270,000). AID 2326; calls by dose curve; further: potency means the concentration at half of the fitted maximal effect; actives are rising curves; nearly all actives have a fitted effect of over 50% in size
#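 Compounds were scored for reversing the slow growth caused by influenza A NS1 in S. cerevisiae, measured by optical density at 600 nm. Assay medium contained 2% galactose at pH 6.0; NS1-free yeast of the same strain were the positive control.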
# CHX counter: counter-screen hit for Shiga toxin inhibitors, cycloheximide; cell reporter, cycloheximide protein synthesis inhibition counterscreen; max response, %; actives 12% (n = 300,000); AID 2314; in the data active means max response mostly above about 13%, no sharp cut-off; inactive means mostly below about 14%; further: read at 38.3 µM for the half of the compounds with a filed dose; 0% is about no effect
# Giardia growth: inhibitors of Giardia lamblia growth. Potency, µM (titrated, usually from 57.5 µM), for the others: at the top dose activity change, negative = inhibition, actives largely listed as inhibitors. Giardia lamblia trophozoite growth inhibition. shares compounds with Giardia FBPA inh-1. actives 5% (n = 1,500). AID 2785;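 further: potency means the concentration at half of the fitted maximal effect; trophozoites exposed to compound for 48 h at 37 °C; on the % scale 0 is the no-effect control and ±100 the full control effect; nearly all actives have a fitted effect of over 70% in size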
# Mammalian tox: mammalian cytotoxicity of Giardia aldolase inhibitor hits | Potency, µM (doses to about 57.5 µM), without a hit: at the highest dose viability change, negative = toxicity, usual class: inhibitors | actives 4% (n = 1,500) | mammalian cell viability counter-screen, qHTS | shares compounds with Giardia FBPA inh-1;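 further: Chinese hamster ovary cells used as mammalian cytotoxicity surrogate; viability measured as cellular ATP by luminescence; potency means the concentration at half of the fitted maximal effect; compound exposure lasted 48 h before reading; on the % scale 0 is the no-effect control and ±100 the full control effect; nearly all actives have a fitted effect of over 60% in size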
# Giardia FBPA inh-2: confirmation of Giardia fructose-bisphosphate aldolase inhibitors | AID 2787 | shares compounds with Giardia FBPA inh-1 | purified Giardia aldolase enzyme activity, qHTS | actives 5% (n = 1,500) | Potency, µM (top dose mostly 57.5 µM), without a hit: top-dose activity change, negative = inhibition, most hits filed as inhibitors; further: potency means the concentration at half of the fitted maximal effect; on the % scale 0 is the no-effect control and ±100 the full control effect; nearly all actives have a fitted effect of over 45% in size
# Rabbit FBPA inh: blocks rabbit muscle aldolase in Giardia aldolase selectivity test. shares compounds with Giardia FBPA inh-1. Potency, µM (series often up to 57.5 µM), without a hit: at the highest dose activity, negative = inhibition, most hits filed as inhibitors. Rabbit muscle FBPA enzyme inhibition, selectivity counter-screen. actives 4% (n = 1,500); further: potency means the concentration at half of the fitted maximal effect; on the % scale 0 is the no-effect control and ±100 the full control effect; nearly all actives have a fitted effect of over 60% in size
# Target sequence (P00883 whole entry, looked up): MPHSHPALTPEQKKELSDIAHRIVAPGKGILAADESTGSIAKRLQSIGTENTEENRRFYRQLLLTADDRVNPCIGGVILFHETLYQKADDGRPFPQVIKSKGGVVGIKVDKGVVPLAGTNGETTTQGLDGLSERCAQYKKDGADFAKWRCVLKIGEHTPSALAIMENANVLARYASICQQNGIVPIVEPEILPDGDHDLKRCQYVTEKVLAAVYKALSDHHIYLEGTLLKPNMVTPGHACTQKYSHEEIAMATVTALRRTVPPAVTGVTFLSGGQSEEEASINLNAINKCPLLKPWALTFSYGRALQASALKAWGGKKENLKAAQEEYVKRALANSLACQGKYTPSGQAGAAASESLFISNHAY
# GAPDH coupling: counter-screen for Giardia aldolase inhibitors: GAPDH coupling enzyme; shares compounds with Giardia FBPA inh-1; GAPDH coupling enzyme counterscreen, biochemical, qHTS; Potency, µM (highest dose often 57.5 µM), inactives show at the top dose activity change, negative = inhibition, most hits filed as inhibitors; actives 6% (n = 1,500); further: potency means the concentration at half of the fitted maximal effect; on the % scale 0 is the no-effect control and ±100 the full control effect; nearly all actives have a fitted effect of over 55% in size
# Starred values were filed as active, the others as inactive; u = inconclusive; x = no result given; [ ] = dose if it differs, or a comment. Unless noted, the call rests on the fitted dose curve; in most records, active means well fitted curve in the direction sought with a large enough effect; inconclusive means small, poorly fitted or top-dose-only effect, or another doubt; inactive means no such curve, though single readings can be large; an effect the other way counts as inactive or inconclusive.
SMILES,Shiga inhibitor,LmPK inh,Giardia FBPA inh-1,NS1 function inh,CHX counter,Giardia growth,Mammalian tox,Giardia FBPA inh-2,Rabbit FBPA inh,GAPDH coupling
CCc1nnc(N/N=C/c2cccs2)n1N,5.8,0.4%,5µM*,-63.9%,9.7,u,u,12.6µM*,12.6µM*,12.6µM*
CC(C)CC(=O)N1CCN(Cc2ccc(C(F)(F)F)cc2)CC1,-6.1,-0.3%,31.6µM*,-16.0%,-1.4,-22.9%,-22.2%,6.1%,-5.0%,-13.4%
Cc1ccc(S(=O)(=O)N2CCN(C3CC4CCC3C4)CC2)cc1 (centres undefined),22.5,2.3%,14.1µM*,-0.8%,1.9,18.3%,-1.2%,3.1%,0.0%,13.6%
CC(=O)Nc1ccc(-c2sc(Nc3cccc4ccccc34)n[n+]2-c2ccccc2)cc1,-2.8,0.5%,15.8µM*,29.4%,-2.2,31.6%,6.1%,7.3%,3.3%,12.7%
O=C(N/N=C/c1ccccn1)c1cccc(S(=O)(=O)N2CCCC2)c1,-1.4,3.0%,15.8µM*,-7.7%,-2.5,4.4%[10.4 µM],5.4%,6.0%,7.1%,-0.1%
Cc1ccc(S(=O)(=O)c2cnc(-c3ccccc3)nc2N2CCN(C)CC2)cc1,6.6,0.3%,-0.8%,-3.2%,-1.9,x,x,x,x,x
COC(=O)c1cc(C)nc2c1C(=O)C(=O)C=C2N1CCOCC1,-24.9,-9.9%,0.251µM*,4.4%,-6.0,25.1µM*,20µM*,1.26µM*,1.41µM*,1.41µM*
C[N+](C)(C)CC(=O)N/N=C\c1ccncc1,x,x,x,-0.7%,x,x,x,x,x,x
O=C(CSc1ccccn1)Nc1cccc(NC(=O)CSc2ccccn2)n1,19.7,9.0%,-0.1%,6.4%,17.5,x,x,x,x,x
CC1CCc2nc(NC(=O)c3ccc(S(=O)(=O)N4CCCc5ccccc54)cc3)sc2C1 (centres undefined),-4.0,-1.5%,3.3%,-0.2%,-3.8,x,x,x,x,x
CCn1c(C(C)NS(=O)(=O)c2ccc(Cl)cc2)n[nH]c1=S (centres undefined),-3.9,1.5%,11.2µM*,4.2%,-2.6,13.8%,-5.5%,5.9%,4.5%,12.6%
COc1cc(C(=O)NC(=S)Nc2ccc([N+](=O)[O-])cc2)cc(OC)c1OC,-2.6,1.8%,12.6µM*,13.1%,-3.4,-25.1%,-3.0%,10.8%,7.6%,4.8%
CCn1ncc(NC(=S)Nc2ccc3c(c2)OCO3)c1C(N)=O,67.7*,2.2%,17.7µM*,x,14.8*,-19.9%[10.4 µM],-12.2%,-22.8%,-10.3%,-9.5%
COc1cc(C(=O)NC(=S)Nc2nccs2)cc(OC)c1OC,19.8,-2.0%,14.1µM*,-2.6%,8.6,u,-1.2%,-3.7%,12.6%,-6.2%
Cc1ccc(S(=O)(=O)N2CCN(C(=O)C3CCCC3)CC2)cc1C,-3.3,1.4%,9.2%,-4.7%,-1.1,x,x,x,x,x
Cc1ccc(CN2CCN(Cc3ccco3)CC2)cc1,-3.0,-4.0%,15.8µM*,9.6%,-1.1,-6.1%,1.7%,-2.1%,7.3%,-18.0%
CNCCC1Sc2ccccc2Oc2ccccc21 (centres undefined),-6.6,-2.7%,17.7µM*,x,-3.2,-9.4%,3.9%,-1.9%,4.4%,5.3%
CN1/C(=C\C(=O)CSc2cccc[n+]2[O-])C(C)(C)c2ccccc21,-13.9,3.4%,11.2µM*,x,0.7,-20.6%,24.2%,-2.6%,7.5%,2.5%
COC1=CC(=O)C[C@@H](C)[C@]12Oc1c(Cl)c(OC)cc(OC)c1C2=O,-4.0,-12.7%,9.3%,-14.3%,-2.4,x,x,x,x,x
Cc1ccc(N(CC(O)CN2C(=O)NC(C)(C)C2=O)S(=O)(=O)c2ccc([N+](=O)[O-])cc2)cc1 (centres undefined),6.3,-5.7%,x,5.6%,4.5,x,x,x,x,x
O=C1NC2(CCCCC2)C(=O)N1CCN1C(=O)c2ccccc2C1=O,-28.8,-2.9%,0.0%,x,0.8,x,x,x,x,x
NC(c1ccccc1)c1cccnc1 (centres undefined),-7.6,0.6%,10µM*,2.0%,-2.3,0.7%,19.7%,11.3%,4.1%,12.2%
Cc1sc2nc[nH]c(=O)c2c1-c1ccc(Cl)cc1,-10.4,2.4%,-5.0%,-1.1%,-3.7,x,x,x,x,x
COc1cc(-c2nc(C(=O)NCC3CCCO3)cc3c2[nH]c2ccccc23)cc(OC)c1OC (centres undefined),1.9,u,8.91µM*,-10.8%,-2.9,-9.2%,39.8µM*,-1.4%,-9.2%,-0.9%
CCOC(=O)c1csc(NC(=O)CN2CCN(C)CC2)n1,5.3,0.4%,u,1.3%,-1.7,x,x,x,x,x
SMILES,Shiga inhibitor,LmPK inh,Giardia FBPA inh-1,NS1 function inh,CHX counter,Giardia growth,Mammalian tox,Giardia FBPA inh-2,Rabbit FBPA inh,GAPDH coupling
CCCn1c(C(C)NS(=O)(=O)c2ccccc2)n[nH]c1=S (centres undefined),-3.8,-18.4%,10µM*,5.2%,1.5,72.6%,12.1%,-1.0%,-0.7%,6.0%
NNc1nc2c(-c3ccc(Cl)cc3)nnn2c2ccccc12,44.8,-11.7%,14.1µM*,x,11.1,u,u,-14.1%,-18.8%,-12.9%
Cc1ccc(-c2noc(CNC(=O)c3ccc4c(c3)OCO4)n2)cc1,-5.3,-0.8%,9.3%,-22.4%,-6.3,x,x,x,x,x
C/C(=N\Nc1ccc2nncn2n1)c1ccco1,18.5,-14.2%,4.4%,3.7%,7.2,x,x,x,x,x
COC(=O)C1=NN(C(=O)c2ccc(C)cc2)C(O)(c2ccc(Cl)cc2)C1 (centres undefined),3.2,2.7%,11.8%,-83.6%,-1.0,x,x,x,x,x
Cc1c(NC(=O)c2cc3ccccc3o2)c(=O)n(-c2ccccc2)n1C,3.1,-0.2%,-6.8%,12.7%,-3.1,x,x,x,x,x
C[C@H]1C2=C3C(C[C@H]4C(=O)N(c5ccccc5)C(=O)[C@H]4[C@H]3[C@@]3(Cc4ccccc4)C(=NCCc4c[nH]c5ccccc45)OC(=O)N3C2=O)[C@H]2C(=O)N(c3ccccc3)C(=O)[C@H]21 (some centres undefined),x,x,-4.8%,x,x,x,x,x,x,x
Cc1nn(C)c(C(=O)NC(=S)Nc2ccc([N+](=O)[O-])cc2)c1Cl,-2.2,0.7%,12.6µM*,-42.6%,1.9,-1.4%[10.4 µM],-8.9%,5.3%,6.5%,16.8%
c1ccc(-c2ccccc2OCCOCCN2CCNCC2)cc1,-4.3,-3.8%,19.9µM*,1.1%,0.8,u,6.1%,-3.2%,2.8%,-16.1%
Cn1c(O)c(C=NC2CCCCCC2)c(=O)[nH]c1=S,-4.4,-9.7%,4.7%,2.5%,15.7,x,x,x,x,x
C=CC[C@@H]1C=C[C@@H](O/N=C\[C@@H](NS(=O)(=O)c2ccc(C)cc2)[C@H](C)/C=C\CC(=O)OC)[C@@H](CO)O1,x,x,-0.7%[12.9 µM],x,x,x,x,x,x,x
N#Cc1ccccc1COC(=O)c1cc(=O)c2ccccc2o1,45.6,2.4%,1.7%,4.4%,7.8,x,x,x,x,x
